Source: PubChem (several laboratories)
Anthrax LF inh2 = inhibitors of Bacillus anthracis lethal factor protease | multiplex microsphere protease cleavage assay, LF | inhibition, % at 10 µM | 360,000 tested, 0.12% active; further: plate controls were buffer without enzyme for full effect and enzyme alone for no effect
Target sequence (P15917 whole entry, looked up): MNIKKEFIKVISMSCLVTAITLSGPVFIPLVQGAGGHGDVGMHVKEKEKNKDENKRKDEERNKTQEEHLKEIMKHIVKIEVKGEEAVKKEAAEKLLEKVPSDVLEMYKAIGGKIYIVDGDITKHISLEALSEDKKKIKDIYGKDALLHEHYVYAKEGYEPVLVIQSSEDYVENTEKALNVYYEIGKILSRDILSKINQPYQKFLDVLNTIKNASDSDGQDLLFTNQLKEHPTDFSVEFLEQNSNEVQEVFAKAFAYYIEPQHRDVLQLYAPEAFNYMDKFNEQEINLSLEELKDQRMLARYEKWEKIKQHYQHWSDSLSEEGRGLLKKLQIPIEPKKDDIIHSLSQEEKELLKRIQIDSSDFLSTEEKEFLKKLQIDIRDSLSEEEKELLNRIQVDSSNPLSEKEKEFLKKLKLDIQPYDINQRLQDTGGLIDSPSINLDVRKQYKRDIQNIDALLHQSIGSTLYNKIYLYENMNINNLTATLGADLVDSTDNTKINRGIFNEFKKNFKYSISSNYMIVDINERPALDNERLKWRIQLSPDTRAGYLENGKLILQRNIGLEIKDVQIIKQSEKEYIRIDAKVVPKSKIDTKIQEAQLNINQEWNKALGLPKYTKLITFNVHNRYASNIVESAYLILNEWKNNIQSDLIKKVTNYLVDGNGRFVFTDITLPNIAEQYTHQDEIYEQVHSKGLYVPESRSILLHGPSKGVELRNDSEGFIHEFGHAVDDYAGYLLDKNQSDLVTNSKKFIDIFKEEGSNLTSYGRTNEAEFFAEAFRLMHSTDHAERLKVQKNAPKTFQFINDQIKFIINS
BoNT-A LC inh2 = inhibitors of Botulinum neurotoxin A light chain protease. multiplex microsphere protease substrate cleavage, flow cytometry. inhibition, % at 10 µM. 360,000 tested, 0.17% active. AID 588499; further: plate controls were buffer without enzyme for full effect and enzyme alone for no effect
BoNT F protease = BoNT F light chain protease inhibition; inhibition, % at 10 µM; Multiplex microsphere protease cleavage assay, flow cytometry; 360,000 tested, 0.22% active; in the data active means inhibition above about 35%, passing the limit was not always enough; inconclusive means no clear call, values can overlap the other calls; further: plate controls were buffer without enzyme for full effect and enzyme alone for no effect
SARS 3CLpro inh-1 = SARS-CoV 3CLpro protease inhibition; inhibition, % at 6 µM; AID 1706; 290,000 tested, 0.14% active; P0C6X7; recombinant SARS-CoV 3CLpro, quenched FRET peptide cleavage; in the data active means inhibition above about 12%
Autofluor counter = compound fluorescence in toxin protease inhibitor counterscreen; fluorescence intensity (test concentration not listed); 360,000 tested, 3.1% active; AID 624483; compound autofluorescence counterscreen, microsphere flow cytometry; stronger effect = higher value; in the data active means fluorescence intensity above about 16000; inconclusive means no clear call, values can overlap the other calls
CCHFV vOTU inh = blocks the CCHF virus ovarian tumor domain protease; CCHFV vOTU protease, Pep-AMC fluorescence; inhibition, % at 11.5 µM; 370,000 tested, 0.55% active; AID 651958; in the data active means inhibition above about 30%; further: 0% = vehicle wells with enzyme and 100% = no enzyme wells
SARS 3CLpro inh-2 = SARS 3CLpro inhibition, confirmation assay; shares compounds with SARS 3CLpro inh-1; QFRET protease activity assay; inhibition, % at 6 µM; 380 tested, 36% active; in the data active means inhibition above about 13%
The depositor's hits bear a star; ? = inconclusive; . = not tested or not shown. Shown are actives, neighbours in structure and some others; about 3.9% of the full set was active somewhere. Unless noted, no stated cut-off is given here; in the data, active means inhibition above about 30%; inconclusive means no clear call, values can overlap the other calls; inactive means below that.

SMILES	Anthrax LF inh2	BoNT-A LC inh2	BoNT F protease	SARS 3CLpro inh-1	Autofluor counter	CCHFV vOTU inh	SARS 3CLpro inh-2
Cc1ccc(O)c(Nc2ncnc3ccccc23)c1	17.0	-2.1	?	13.4*	?	5.3	0.6
S=c1[nH]nc(-c2cc(-c3ccccc3)n[nH]2)n1/N=C/c1cccc2ccccc12	.	.	.	.	.	16.7	.
Cc1noc(NS(=O)(=O)c2ccc(NC(=O)Nc3ccc(Cl)c(Cl)c3)cc2)c1C	0.6	-0.4	-4.3	15.8*	3300	13.7	10.4
C[C@@H]1COc2cc(Br)ccc2S(=O)(=O)N1Cc1cn(CCC2OCCCO2)nn1	.	.	.	.	.	2.1	.
O=C(COc1ccc(S(=O)(=O)N2CCCCC2)cc1)Nc1ccccc1F	-3.4	0.3	-10.7	12.3*	5296	16.9	-6.1
CC[C@H](C)NC(=O)CCCCCn1c(=S)[nH]c2c([nH]c3ccc(OC)cc32)c1=O	-2.5	-0.5	-4.5	-2.4	3316	5.5	.
COc1ccc(C(=O)c2nc3c(n2O)CCCCC3)cc1	1.9	0.3	10.6	-1.8	2344	4.2	.
COC(=O)[C@H](Cc1ccccc1)N1C[C@@H](N2CCC[C@H]2C)CS1(=O)=O	.	.	.	.	.	12.5	.
O=C(Nc1ccc(S(=O)(=O)Nc2ncccn2)cc1)c1ccccc1	0.2	-1.4	6.4	-0.7	3507	1.6	.
COc1ccc(C)cc1NC(=O)CCNC(=O)c1ccco1	-4.8	-0.1	-2.0	-3.2	2999	8.6	.
CCCc1c(C(=O)N/N=C/c2c(OC)ccc3ccccc23)nnn1-c1nonc1N	-1.2	-2.0	4.2	14.0*	4854	-2.1	0.2
NNC(=O)CN1C(CN2CCOCC2)=Nc2ccc(Br)cc2C1c1ccccc1 (centres undefined)	-7.3	-0.3	0.7	20.8*	3911	-4.9	-1.2
COc1cccc(/C=N/NC(=S)Nc2cccnc2)c1	-2.4	-1.4	-1.7	16.3*	4399	-2.6	18.0*
Cc1ccc(-c2nn(-c3cc(N4CCNCC4)ccc3[N+](=O)[O-])c(=O)c3ccccc23)cc1	-4.0	1.1	-18.5	-2.0	2079	-9.0	.
COC(=O)C1=C(C(=O)OC)C2CCCC1C1N=NN(c3ccccc3)C21 (centres undefined)	.	.	.	.	.	-3.1	.
CC1=Nc2ccc(Br)cc2C(c2ccccc2)N1CC(=O)NN (centres undefined)	-4.0	-1.2	-5.6	13.2*	4155	-6.2	2.4
COc1ccc(COc2ccc(C3C(S(=O)(=O)c4ccccc4)CON3C)cc2OC)cc1 (centres undefined)	-1.1	-0.3	-2.6	13.8*	4682	12.1	4.0
C=CC[C@H]1c2ccccc2[C@H]2N3N=Cc4ccccc4[C@H]3[C@H](CCc3ccccc3)C(=O)N2N1C(=O)c1ccccc1	.	.	.	.	.	10.1	.
O=C(NCc1ccco1)C(c1ccco1)N(C(=O)Cn1nnc2ccccc21)c1ccc2c(c1)CCC2 (centres undefined)	-5.1	-0.3	-1.0	14.6*	4925	8.4	25.6*
O=C(Nc1nc(-c2cccs2)cs1)c1ccc(Cl)cc1	-0.5	0.3	1.8	12.8*	3774	5.3	4.3
COc1cccc(/C=N/NC(=O)c2nnn(-c3nonc3N)c2CN(C)c2ccccc2)c1	0.8	0.9	-0.9	12.4*	4297	18.3	-0.5
COc1ccc(S(=O)(=O)Nc2c(C)n(C)n(-c3ccccc3)c2=O)cc1Br	-10.1	-2.2	-6.7	-3.6	3820	8.8	.
Cc1ccc(-c2cc(NC(=O)c3ccccc3[N+](=O)[O-])n[nH]2)cc1	-9.2	-0.4	-3.8	15.7*	3928	-9.2	14.5*
O=C(O)c1ccc(N2N=C(c3ccccc3)CC2c2ccccc2)cc1 (centres undefined)	1.3	2.3	?	13.2*	2826	-144.8	6.6
CS(=O)(=O)N(CC(=O)NCC1CCCO1)Cc1ccc(Cl)cc1 (centres undefined)	-1.6	-0.1	-32.7	-0.8	3793	0.5	.
O=C(O)c1cc(NN=C2c3ccccc3-c3ccccc32)ccc1Cl	-1.9	0.6	5.2	13.7*	6047	17.4	11.1
CN(CC#Cc1ccccc1)C(N)=NC(=O)/C=C/c1cccc(C(F)(F)F)c1	.	.	.	.	.	12.5	.
